The text below walks through data of PubChem BioAssay (Tox21).

A short description of assay [1]: Human pregnane X receptor (PXR) small molecule agonists, qHTS cell viability counter screen (AID 1346977). Note: nearly all actives have a fitted effect of over 50% in size. Note: potency is the fitted concentration of half-maximal effect. The essentials: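 Fluorescence read-out (CellTiter-Fluor) of viability in PXR-Luc HepG2 cells, multiplexed with the luciferase agonist read. Compounds in DMSO added after 5hr plating; 24hr total exposure at 37C, 5% CO2.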
For orientation: qHTS replaces the single test concentration by a dilution series.

The nature of assay [2]: Caspase-3/7 induction in HepG2 cells by small molecules, qHTS assay (AID 1346978). Note: nearly all actives have a fitted effect of over 15% in size. Note: potency is the fitted concentration of half-maximal effect. The essentials: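 Wild-type HepG2 cells, 2,000/well, settled 5 hr at 37 C and 5% CO2, then compound-treated for 17 hr; caspase-3/7 activity read by luminescent Caspase-Glo 3/7 after 30 min at room temperature.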
A short description of assay [3]: Caspase-3/7 induction in CHO-K1 cells by small molecules, qHTS cell viability counter screen (AID 1346979). Note: nearly all actives have a fitted effect of over 35% in size. Note: potency is the fitted concentration of half-maximal effect. A digest of the protocol:
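CHO-K1 wt, 1,500 cells/well; 5hr pre-incubation 37C/5% CO2; compound pin transfer (DMSO); 16hr exposure; CellTiter-Fluor added, 1hr, fluorescence read.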

Assay [4] is described as follows: Caspase-3/7 induction in CHO-K1 cells by small molecules, qHTS assay (AID 1346980). Note: nearly all actives have a fitted effect of over 15% in size. Note: potency is the fitted concentration of half-maximal effect. A digest of the protocol:
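Wild-type CHO-K1 cells exposed to compounds for 17hr at 37 C, 5% CO2. Caspase-3/7 activity then measured by Caspase-Glo 3/7 luminescence after 30min at room temperature.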

For assay [5], the target named is Nuclear receptor subfamily 1 group I member 2 (Homo sapiens) (UniProt O75469). Briefly: Human pregnane X receptor (PXR) small molecule agonists, qHTS assay (AID 1346982). Note: nearly all actives have a fitted effect of over 35% in size. Note: potency is the fitted concentration of half-maximal effect. The essentials:
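Luciferase signal from ONE-Glo (30 min, room temperature) measured activation of hPXR-driven CYP3A4 reporter expression in PXR-Luc HepG2 cells treated with compounds for 24 hr at 37 C.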

In assay [6] the target is Cytochrome P450 2D6 (Homo sapiens) (UniProt P10635). Nature of the assay: Cytochrome P450 Family 2 Subfamily D Member 6 (CYP2D6) small molecule antagonists: luciferase reporter qHTS assay (AID 1671196). For activity change, negative = inhibition: series mostly up to about 120 µM. Note: nearly all actives have a fitted effect of over 50% in size. Note: potency is the fitted concentration of half-maximal effect. The essentials: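 Read-out is luminescence from luciferin formed by CYP2D6 turnover of a proluciferin substrate, recorded as relative luminescence units. Reactions ran 1 h at room temperature after NADPH regeneration solution was added.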
Chain of Cytochrome P450 2D6 (Homo sapiens) (P10635 whole entry, looked up): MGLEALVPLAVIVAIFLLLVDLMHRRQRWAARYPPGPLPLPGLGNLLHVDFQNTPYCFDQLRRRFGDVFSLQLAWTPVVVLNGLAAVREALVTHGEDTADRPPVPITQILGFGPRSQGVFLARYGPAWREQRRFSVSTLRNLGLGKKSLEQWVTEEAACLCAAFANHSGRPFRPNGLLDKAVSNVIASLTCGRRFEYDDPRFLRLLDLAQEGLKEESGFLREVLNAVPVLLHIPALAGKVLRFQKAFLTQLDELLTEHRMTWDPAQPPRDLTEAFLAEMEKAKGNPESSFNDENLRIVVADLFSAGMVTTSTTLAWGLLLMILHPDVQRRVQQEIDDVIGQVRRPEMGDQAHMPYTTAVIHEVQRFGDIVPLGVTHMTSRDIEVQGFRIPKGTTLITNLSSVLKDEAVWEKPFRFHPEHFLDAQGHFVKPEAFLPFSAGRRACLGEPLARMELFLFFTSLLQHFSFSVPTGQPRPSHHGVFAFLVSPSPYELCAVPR
For orientation: Reporter assays use an easily measured gene product as a stand-in for the process of interest.

For assay [7], the target named is Cytochrome P450 2C19 (Homo sapiens) (UniProt P33261). Briefly: Cytochrome P450 Family 2 Subfamily C Member 19 (CYP2C19) small molecule antagonists: luciferase reporter qHTS assay (AID 1671197). For activity change, negative = inhibition: series mostly up to about 120 µM. Note: nearly all actives have a fitted effect of over 65% in size. Note: potency is the fitted concentration of half-maximal effect. The essentials:
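First, compounds are pinned into enzyme-substrate mix and held 10 min at room temperature. Second, NADPH regeneration solution is added and plates incubate 1 h at 37C. Third, detection reagent is added and luminescence read after 20 min.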

Assay [8] has as its target Cytochrome P450 2C9 (Homo sapiens) (UniProt P11712). Nature of the assay: Cytochrome P450 Family 2 Subfamily C Member 9 (CYP2C9) small molecule antagonists: luciferase reporter qHTS assay (AID 1671198). For activity change, negative = inhibition: series mostly up to about 120 µM. Note: nearly all actives have a fitted effect of over 50% in size. Note: potency is the fitted concentration of half-maximal effect. The essentials: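 P450-Glo proluciferin substrate with CYP2C9 enzyme; 10 min RT preincubation, then NADPH regeneration 1 h at 37C; luciferin detection reagent 20 min RT, luminescence in relative luminescence units.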

Assay [9] addresses Cytochrome P450 1A2 (Homo sapiens) (UniProt P05177). Nature of the assay: Cytochrome P450 Family 1 Subfamily A Member 2 (CYP1A2) small molecule antagonists: luciferase reporter qHTS assay (AID 1671199). For activity change, negative = inhibition: series mostly up to about 120 µM. Note: nearly all actives have a fitted effect of over 50% in size. Note: potency is the fitted concentration of half-maximal effect. A digest of the protocol:
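P450-Glo CYP1A2, 1536-well qHTS: enzyme/proluciferin substrate + cpd (DMSO), 10 min RT; NADPH regen, 1 h RT; detection reagent, 20 min; luminescence, RLU.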

The target in assay [10] is Voltage-gated inwardly rectifying potassium channel KCNH2 (Homo sapiens) (UniProt Q12809). Nature of the assay: Human Ether-a-go-go-Related Gene (hERG) channel small molecule antagonists: fluorescence cell-based qHTS assay (AID 1671200). The essentials: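 Read-out: thallium influx as a surrogate for potassium, tracked as fluorescence (480 nm ex/540 nm em) every second for 2 min after Stimulus Buffer addition in dye-loaded hERG-U2OS cells.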
Chain of Voltage-gated inwardly rectifying potassium channel KCNH2 (Homo sapiens) (Q12809 whole entry, looked up): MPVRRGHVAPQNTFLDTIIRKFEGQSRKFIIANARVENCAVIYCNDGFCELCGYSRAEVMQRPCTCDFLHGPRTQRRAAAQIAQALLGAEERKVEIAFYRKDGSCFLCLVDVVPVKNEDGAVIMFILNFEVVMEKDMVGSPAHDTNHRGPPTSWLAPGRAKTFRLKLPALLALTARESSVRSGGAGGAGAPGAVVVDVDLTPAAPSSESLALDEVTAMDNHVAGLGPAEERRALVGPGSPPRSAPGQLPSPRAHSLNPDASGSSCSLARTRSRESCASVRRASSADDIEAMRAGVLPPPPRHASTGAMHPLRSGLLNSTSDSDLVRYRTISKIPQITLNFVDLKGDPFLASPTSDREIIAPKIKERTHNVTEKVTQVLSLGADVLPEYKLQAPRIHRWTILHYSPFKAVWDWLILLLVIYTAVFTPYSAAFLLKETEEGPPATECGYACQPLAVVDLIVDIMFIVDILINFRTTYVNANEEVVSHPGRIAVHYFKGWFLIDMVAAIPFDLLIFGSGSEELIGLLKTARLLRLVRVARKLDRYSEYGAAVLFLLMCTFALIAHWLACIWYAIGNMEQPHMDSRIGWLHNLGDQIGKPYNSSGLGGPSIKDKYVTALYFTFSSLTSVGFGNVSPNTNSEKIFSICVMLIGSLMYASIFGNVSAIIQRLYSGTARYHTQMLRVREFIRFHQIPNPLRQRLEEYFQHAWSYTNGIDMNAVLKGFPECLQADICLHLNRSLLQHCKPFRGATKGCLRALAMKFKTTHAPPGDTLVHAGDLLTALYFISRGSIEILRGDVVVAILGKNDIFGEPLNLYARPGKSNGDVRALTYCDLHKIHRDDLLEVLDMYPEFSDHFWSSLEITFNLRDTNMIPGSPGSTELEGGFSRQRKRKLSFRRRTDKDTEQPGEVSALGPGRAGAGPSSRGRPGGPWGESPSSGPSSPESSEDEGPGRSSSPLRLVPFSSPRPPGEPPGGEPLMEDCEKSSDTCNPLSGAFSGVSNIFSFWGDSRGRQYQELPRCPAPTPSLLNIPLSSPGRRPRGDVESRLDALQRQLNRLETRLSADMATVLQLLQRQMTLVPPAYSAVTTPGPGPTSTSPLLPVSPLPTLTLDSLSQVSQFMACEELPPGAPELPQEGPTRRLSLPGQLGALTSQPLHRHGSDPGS
For orientation: The hERG channel carries a current that helps repolarise heart muscle cells.

The target in assay [11] is Cytochrome P450 3A4 (Homo sapiens) (UniProt P08684). Nature of the assay: Cytochrome P450 Family 3 Subfamily A Member 4 (CYP3A4) small molecule antagonists: luciferase reporter qHTS assay (AID 1671201). For activity change, negative = inhibition: series mostly up to about 120 µM. Note: nearly all actives have a fitted effect of over 50% in size. Note: potency is the fitted concentration of half-maximal effect. The essentials:
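Luminescent readout (RLU) proportional to CYP3A4 activity, from luciferin generated off a proluciferin substrate. Enzyme–substrate mix plus compound 10 min at room temp, NADPH regeneration 1 h, detection reagent 20 min.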

The nature of assay [12]: Caspase-3/7 induction in HepG2 cells by small molecules, qHTS cell viability counter screen (AID 1346981). Note: series mostly up to about 92 µM; nearly all actives have a fitted effect of over 30% in size. The essentials: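 HepG2, WT, 2,000 cells/well; 5 hr pre-incubation 37 C/5% CO2; compound pin-transferred from DMSO; 16 hr exposure; CellTiter-Fluor, 1 hr; fluorescence read.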

Values joined by “and” are separate entries in the source; they are usually repeats but may differ in a detail not shown here. Equal values may be shown once. A number with no mark means an inactive call. Inconclusive results are not listed. Active and inactive are the calls of the source. Calls come from the whole dose curve; as a rule, active = well fitted curve in the direction sought with a large enough effect in the repeat runs; inconclusive = weak or mixed curves; inactive = no such curve, though single readings can be large; an effect the other way counts as inactive or inconclusive.
% is set by controls: 0 for no effect and ±100 for the full control effect.

Chain of Cytochrome P450 2C9 (Homo sapiens) (P11712 whole entry, looked up): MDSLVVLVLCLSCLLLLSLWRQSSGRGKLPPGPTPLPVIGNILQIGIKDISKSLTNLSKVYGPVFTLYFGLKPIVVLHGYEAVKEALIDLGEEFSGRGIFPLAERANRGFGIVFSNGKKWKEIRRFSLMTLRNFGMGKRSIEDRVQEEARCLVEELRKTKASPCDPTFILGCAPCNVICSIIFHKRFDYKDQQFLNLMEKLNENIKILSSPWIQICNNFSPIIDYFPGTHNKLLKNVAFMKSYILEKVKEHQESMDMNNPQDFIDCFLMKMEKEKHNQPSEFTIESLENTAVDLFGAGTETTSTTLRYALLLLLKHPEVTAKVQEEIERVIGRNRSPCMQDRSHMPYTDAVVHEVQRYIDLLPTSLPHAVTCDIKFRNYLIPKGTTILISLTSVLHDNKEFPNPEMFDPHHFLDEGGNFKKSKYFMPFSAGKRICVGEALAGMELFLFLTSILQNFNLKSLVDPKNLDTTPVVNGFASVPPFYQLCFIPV
Chain of Nuclear receptor subfamily 1 group I member 2 (Homo sapiens) (O75469 whole entry, looked up): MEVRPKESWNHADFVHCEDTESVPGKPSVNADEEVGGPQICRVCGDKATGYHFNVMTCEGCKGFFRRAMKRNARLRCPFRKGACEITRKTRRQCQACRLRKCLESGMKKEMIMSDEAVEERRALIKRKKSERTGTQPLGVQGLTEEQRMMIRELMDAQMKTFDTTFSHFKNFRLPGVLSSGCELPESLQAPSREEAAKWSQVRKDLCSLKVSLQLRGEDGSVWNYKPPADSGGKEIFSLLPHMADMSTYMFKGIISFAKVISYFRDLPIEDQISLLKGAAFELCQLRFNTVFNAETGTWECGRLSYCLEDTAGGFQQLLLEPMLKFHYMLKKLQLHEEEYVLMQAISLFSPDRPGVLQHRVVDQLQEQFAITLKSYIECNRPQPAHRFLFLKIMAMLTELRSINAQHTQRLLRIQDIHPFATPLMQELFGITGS
Chain of Cytochrome P450 3A4 (Homo sapiens) (P08684 whole entry, looked up): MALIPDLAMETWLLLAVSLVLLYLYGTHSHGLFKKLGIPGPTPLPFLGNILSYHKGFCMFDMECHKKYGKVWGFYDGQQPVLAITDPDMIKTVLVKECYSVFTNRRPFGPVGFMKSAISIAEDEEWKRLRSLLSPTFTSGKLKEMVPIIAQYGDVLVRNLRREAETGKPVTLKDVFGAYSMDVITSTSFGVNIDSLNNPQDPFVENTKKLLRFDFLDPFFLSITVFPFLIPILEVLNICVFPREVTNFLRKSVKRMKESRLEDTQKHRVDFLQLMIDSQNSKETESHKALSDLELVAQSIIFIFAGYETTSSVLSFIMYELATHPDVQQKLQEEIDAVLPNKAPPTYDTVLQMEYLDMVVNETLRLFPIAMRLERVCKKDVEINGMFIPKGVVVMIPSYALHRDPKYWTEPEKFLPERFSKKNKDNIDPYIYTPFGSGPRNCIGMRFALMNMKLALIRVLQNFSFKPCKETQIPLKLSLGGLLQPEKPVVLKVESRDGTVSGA
Chain of Cytochrome P450 2C19 (Homo sapiens) (P33261 whole entry, looked up): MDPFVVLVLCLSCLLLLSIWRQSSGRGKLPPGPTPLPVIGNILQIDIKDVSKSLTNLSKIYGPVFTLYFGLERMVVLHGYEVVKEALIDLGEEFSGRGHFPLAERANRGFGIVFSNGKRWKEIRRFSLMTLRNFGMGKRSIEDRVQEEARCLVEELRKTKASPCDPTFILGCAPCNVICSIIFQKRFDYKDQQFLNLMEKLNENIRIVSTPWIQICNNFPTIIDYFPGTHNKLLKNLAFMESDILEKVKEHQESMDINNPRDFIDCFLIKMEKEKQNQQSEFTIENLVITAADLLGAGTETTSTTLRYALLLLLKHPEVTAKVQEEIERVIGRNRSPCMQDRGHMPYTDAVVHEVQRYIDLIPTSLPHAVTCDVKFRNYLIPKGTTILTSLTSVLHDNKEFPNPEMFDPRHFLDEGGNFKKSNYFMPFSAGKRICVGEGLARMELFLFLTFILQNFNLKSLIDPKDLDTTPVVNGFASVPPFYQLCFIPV
Chain of Cytochrome P450 1A2 (Homo sapiens) (P05177 whole entry, looked up): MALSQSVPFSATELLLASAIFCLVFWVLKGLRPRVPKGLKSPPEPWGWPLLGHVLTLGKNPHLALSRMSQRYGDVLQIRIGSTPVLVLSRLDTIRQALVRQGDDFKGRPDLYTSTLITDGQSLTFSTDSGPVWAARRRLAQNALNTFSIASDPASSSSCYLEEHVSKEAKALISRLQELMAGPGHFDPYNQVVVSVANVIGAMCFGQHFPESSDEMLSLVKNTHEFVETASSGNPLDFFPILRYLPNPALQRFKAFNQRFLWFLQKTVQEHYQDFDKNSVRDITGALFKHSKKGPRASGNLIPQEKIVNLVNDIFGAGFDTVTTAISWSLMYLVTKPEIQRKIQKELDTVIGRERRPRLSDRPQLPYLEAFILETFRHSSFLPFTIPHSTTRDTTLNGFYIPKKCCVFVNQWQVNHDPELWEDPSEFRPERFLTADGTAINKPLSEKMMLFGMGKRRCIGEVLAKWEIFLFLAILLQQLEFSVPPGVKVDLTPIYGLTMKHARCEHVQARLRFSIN

For `Cc1ccc(N=Nc2c(O)c(C(=O)O)cc3ccccc23)c(S(=O)(=O)O)c1`, the values for the Potency in assay [1], in assay [3] and in assay [8] were 23.6 µM (active), 23.6 µM (active) and 34.5 µM (active), respectively. Also, the Potency result in assay [2], in assay [4], in [5], in [6], in assay [7] and in assay [9] was “inactive” each time. In addition, the Potency result in [10] and in assay [11] was “inactive” in each case.
Consider `CC1=CC=C(C(C)C)CC1`, for which the Potency entry in assay [1], in [2], in [3], in assay [4], in assay [5] and in assay [6] was “inactive” throughout. The Potency result in assay [10] was “inactive”. The Potency in assay [7] is 35.6 µM (active); in [8] it was 63.3 µM (active); in [9] it was 31.7 µM (active); in [11], 39.9 µM (active).
Regarding `O=C(O)c1ccc(S(=O)(=O)O)cc1C(=O)O`, the Potency result in assay [1], in assay [2], in assay [3], in [4], in assay [5] and in assay [6] was “inactive” in each case. Moreover, the Potency entry in assay [8], in assay [9], in assay [10] and in assay [11] was “inactive” throughout.
As to `NCCCN1CCOCC1`, the Potency result in assay [1], in assay [2], in assay [3], in assay [4], in [5] and in [8] was “inactive” each time. Also, the Potency result in assay [9], in assay [10] and in assay [11] was “inactive” each time.
Regarding `c1cc(CCCc2ccncc2)ccn1`, the Potency result in assay [1], in assay [2], in assay [3] and in assay [4] was “inactive” throughout. Besides, the Potency in assay [5] is 61.1 µM (active); in [6], 1.78 µM (active); in [8], 5.64 µM (active); in assay [9], 1.78 µM (active); in assay [11], 1 µM (active).
With `CCCCc1nc2cccnc2n1Cc1ccc(-c2ccccc2-c2nnn[nH]2)cc1`, the Potency result in assay [1], in [2], in assay [4], in [7] and in [10] was “inactive” in each case. Also, the Potency is 48.6 µM (active) in assay [3], 61.1 µM (active) in [5], 0.356 µM (active) in [8] and 44.8 µM (active) in [9].
On to `CCCCC(=O)OCC(=O)[C@H]1[C@H](C)C[C@H]2[C@@H]3C[C@H](F)C4=CC(=O)C=C[C@]4(C)[C@@]3(F)[C@@H](O)C[C@@]21C`, for which the Potency entry in [1], in assay [2], in assay [3] and in [4] was “inactive” throughout. Besides, in [5], the Potency is 9.44 µM (active).
In the case of `C=CC(=O)OCCOCCOCCOCCOC(=O)C=C`, the Potency in assay [1] was 54 µM (active); in assay [2], 68 µM (active); in [3], 8.68 µM (active) and 13.6 µM (active); in [4] it was 9.74 µM (active) and 12.1 µM (active). Further, the Potency entry in [5], in assay [6], in [7], in assay [8] and in [10] was “inactive” throughout.
`O=C(O)c1ccco1`: the Potency entry in assay [1], in assay [2], in assay [3], in assay [4], in assay [5] and in [6] was “inactive” throughout. Further, the Potency result in assay [7], in assay [8] and in assay [11] was “inactive” in each case.
Consider `NCC(=O)O`, for which the activity change, negative = cytotoxicity in assay [1] was 14.5% [at 19 µM]; in assay [3], 7.68% [at 19 µM]; in assay [12] it was 4.32% [at 19 µM]. For the same compound, the caspase activation in [2] is -0.745% [at 19 µM]. Further, in assay [4], the caspase-3/7 activation was -1.83% [at 19 µM]. For the same compound, in [10], the activity change, negative = inhibition was 0.344% [at 15.8 µM].
